# Assay results taken from PubChem BioAssay (NCATS).
# “And” between values parts separate entries of the source, which are not always exact repeats. Identical values can stand only once. Inconclusive results are not listed. Where a call stands in place of a potency, no number is given. Unmarked numbers belong to inactive results. The source made the active and inactive calls. Unless noted, the call rests on the fitted dose curve; in most records, active means well fitted curve in the direction sought with a large enough effect; inconclusive means small, poorly fitted or top-dose-only effect, or another doubt; inactive means no such curve, though single readings can be large; an effect the other way counts as inactive or inconclusive.
# How the values were obtained:
# [1] = biological target: Cellular tumor antigen p53 (Homo sapiens) (UniProt P04637); test: Primary qHTS for small molecule compounds that upregulate eGFP-tagged delta133p53alpha (in N-terminal) cells. (AID 2060322); details: NCI-H358 eGFP-delta133p53alpha fluorescence, 24 h; activation: stronger effect = higher value; further: nearly all actives have a fitted effect of over 75% in size; further: potency means the concentration at half of the fitted maximal effect; on activation: series mostly up to about 56 µM
# Summary of the method: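 NCI-H358 cells pre-induced 24 h with 10 ng/ml doxycycline to express N-terminal eGFP-delta133p53alpha, then dosed 24 h at 37C without doxycycline; fixed, Hoechst-stained, GFP intensity by laser scanning cytometry, normalized to DMSO (0%) and 57.5 uM 5-azacytidine (100%).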
# [2] = biological target: Cellular tumor antigen p53 (Homo sapiens) (UniProt P04637); test: Primary qHTS for small molecule compounds that upregulate eGFP-tagged delta133p53alpha (in C-terminal) cells. (AID 2060324); further: potency means the concentration at half of the fitted maximal effect
# Summary of the method: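 NCI-H358 cells pre-induced 24 h with 100 ng/ml doxycycline to express delta133p53alpha-eGFP, then dosed in doxycycline-free medium for 24 h at 37C. Fixed, Hoechst-stained; GFP intensity by laser scanning cytometry, normalized to DMSO wells.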
# [3] = biological target: Aldehyde dehydrogenase, mitochondrial (Homo sapiens) (UniProt P05091); test: qHTS for Inhibitors of the Aldehyde Dehydrogenase Family (ALDH2) Validation screens (AID 2061302; active means well fitted inhibition curve with a large enough effect; title and protocol of this record describe different tests)
# [4] = biological target: Retinaldehyde dehydrogenase 3 (Homo sapiens) (UniProt P47895); test: qHTS for Inhibitors of the Aldehyde Dehydrogenase Family (ALDH1A3) Validation screen (AID 2061312); further: nearly all actives have a fitted effect of over 45% in size
# [5] = BET inhibitor-based combinations targeting novel dependencies in MECOM-rearranged (r) AML: MV-4-11 cell line (AID 2202233); further: nearly all actives have a fitted effect of over 45% in size; further: potency means the concentration at half of the fitted maximal effect
# Summary of the method: (§1)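 Using pin-tool transfer, drugs were added in 11 doses to cells (500/well), incubated 48 hr, and assessed with CellTiter-Glo. Z-AUC is a mean-centring transformation applied separately to each screened line.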
# [6] = BET inhibitor-based combinations targeting novel dependencies in MECOM-rearranged (r) AML: AML-194 cell line (AID 2202237; further: nearly all actives have a fitted effect of over 40% in size; further: potency means the concentration at half of the fitted maximal effect)
# Summary of the method: (§2)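 Viability of cells (500 per well) is scored by luminescent CellTiter-Glo at 48 hr post-dosing. Eleven-point titrations are normalized to DMSO and empty controls and reduced to AUC values.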
# [7] = biological target: Aldehyde dehydrogenase, mitochondrial (Homo sapiens) (UniProt P05091); test: qHTS for Inhibitors of the Aldehyde Dehydrogenase Family (ALDH2) Confirmatory screens (AID 2061303; active means well fitted inhibition curve with a large enough effect; title and protocol of this record describe different tests; further: nearly all actives have a fitted effect of over 45% in size)
# [8] = qHTS for Inhibitors of the Aldehyde Dehydrogenase Family (ALDH1A2, ALDH1A3, ALDH2, ALDH3A1) (AID 2061307); further: nearly all actives have a fitted effect of over 50% in size
# [9] = biological target: Retinaldehyde dehydrogenase 3 (Homo sapiens) (UniProt P47895); test: qHTS for Inhibitors of the Aldehyde Dehydrogenase Family (ALDH1A3) Confirmatory screens (AID 2061311); further: potency means the concentration at half of the fitted maximal effect; nearly all actives have a fitted effect of over 60% in size
# [10] = biological target: Retinal dehydrogenase 2 (Homo sapiens) (UniProt O94788); test: qHTS for Inhibitors of the Aldehyde Dehydrogenase Family (ALDH1A2) Confirmation screens (AID 2061314); further: nearly all actives have a fitted effect of over 65% in size
# [11] = biological target: Aldehyde dehydrogenase 1A1 (Homo sapiens) (UniProt P00352); test: qHTS for Inhibitors of the Aldehyde Dehydrogenase Family (ALDH1A1) Confirmatory screens (AID 2061316); further: nearly all actives have a fitted effect of over 65% in size; further: potency means the concentration at half of the fitted maximal effect
# [12] = BET inhibitor-based combinations targeting novel dependencies in MECOM-rearranged (r) AML: SET-2 cell line (AID 2202231); details: SET-2 AML cells viability, CellTiter-Glo luminescence, 48 h; viability: stronger effect = lower value, concentration not given here; further: nearly all actives have a fitted effect of over 35% in size; further: potency means the concentration at half of the fitted maximal effect
# Summary of the method: as §2
# [13] = BET inhibitor-based combinations targeting novel dependencies in MECOM-rearranged (r) AML: OCI-AML3 cell line (AID 2202232); details: Potency: OCI-AML3 viability; further: nearly all actives have a fitted effect of over 35% in size; further: potency means the concentration at half of the fitted maximal effect
# Summary of the method: as §2
# [14] = BET inhibitor-based combinations targeting novel dependencies in MECOM-rearranged (r) AML: HNT-34 cell line (AID 2202234); further: nearly all actives have a fitted effect of over 35% in size; further: potency means the concentration at half of the fitted maximal effect
# Summary of the method: as §1
# [15] = BET inhibitor-based combinations targeting novel dependencies in MECOM-rearranged (r) AML: UCSD-AML1 cell line (AID 2202235); further: nearly all actives have a fitted effect of over 40% in size; further: potency means the concentration at half of the fitted maximal effect
# Summary of the method: as §1
# [16] = BET inhibitor-based combinations targeting novel dependencies in MECOM-rearranged (r) AML: AML-191 cell line (AID 2202236; further: nearly all actives have a fitted effect of over 35% in size; further: potency means the concentration at half of the fitted maximal effect)
# Summary of the method: as §2
# Cellular tumor antigen p53 (Homo sapiens), sequence (P04637 whole entry, looked up): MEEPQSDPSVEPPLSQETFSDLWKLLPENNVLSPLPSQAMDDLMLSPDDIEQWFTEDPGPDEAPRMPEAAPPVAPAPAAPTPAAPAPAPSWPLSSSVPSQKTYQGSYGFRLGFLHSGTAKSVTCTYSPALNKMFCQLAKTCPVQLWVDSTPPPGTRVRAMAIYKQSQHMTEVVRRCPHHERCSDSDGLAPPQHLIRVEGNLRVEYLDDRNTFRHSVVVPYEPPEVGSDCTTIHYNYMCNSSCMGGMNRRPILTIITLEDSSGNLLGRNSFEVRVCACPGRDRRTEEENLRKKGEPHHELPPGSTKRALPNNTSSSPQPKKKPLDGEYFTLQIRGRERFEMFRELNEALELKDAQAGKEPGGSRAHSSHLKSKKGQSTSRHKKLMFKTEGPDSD
structure (smiles),measurement,setting,value
CC#C[C@]1(O)CC[C@H]2[C@@H]3CCC4=CC(=O)CCC4=C3[C@@H](c3ccc(N(C)C)cc3)C[C@@]21C,activation,[1],7.02%
same,Potency,[2],inactive
same,Potency,[3],inactive
same,Potency,[4],inactive
same,Potency,[5],23.5 µM (active)
same,Potency,[6],18.6 µM (active)
Cc1cc(C(C)(C)C)cc(C)c1CC1=NCCN1,activation,[1],4.18% and 6.06% and -36%
same,Potency,[2],inactive
same,Potency,[3],inactive
same,Potency,[4],inactive
same,Potency,[5],18.6 µM (active)
same,Potency,[6],inactive
Cc1nc(N=Nc2cc(S(=O)(=O)O)c3cc([N+](=O)[O-])cc(S(=O)(=O)O)c3c2)c(COP(=O)(O)O)c(C=O)c1O,activation,[1],-72.9%
same,Potency,[2],inactive
same,Potency,[7],inactive
same,Potency,[8],inactive
same,Potency,[9],22.5 µM (active)
same,Potency,[4],inactive
same,Potency,[10],inactive
same,Potency,[11],inactive
C[C@@H](N)C1CCC(C(=O)Nc2ccncc2)CC1 (some centres not stated),activation,[1],-43.5% and -9.78%
same,Potency,[2],inactive
same,Potency,[3],inactive
same,viability,[12],110%
same,Potency,[13],inactive
same,Potency,[14],inactive
same,Potency,[15],inactive
same,Potency,[16],inactive
same,Potency,[6],inactive
O=Nc1c(-c2c(O)[nH]c3cc(Br)ccc23)[nH]c2ccccc12,activation,[1],17.1% and -39.3%
same,Potency,[2],inactive
same,Potency,[3],inactive
same,Potency,[12],5.25 µM (active)
same,Potency,[5],0.263 µM (active)
same,Potency,[14],2.63 µM (active)
same,Potency,[15],13.2 µM (active)
same,Potency,[16],14.8 µM (active)
same,Potency,[6],14.8 µM (active)
COc1cc(/C=C(\C#N)C(=O)Nc2nnc(C(F)(F)F)s2)ccc1OCc1ccc(C(F)(F)F)cc1C(F)(F)F,activation,[1],-42%
same,Potency,[2],inactive
same,Potency,[7],inactive
same,Potency,[8],inactive
same,Potency,[10],inactive
same,Potency,[11],inactive
same,viability,[12],111%
same,Potency,[5],inactive
same,Potency,[14],inactive
same,Potency,[15],inactive
same,Potency,[16],inactive
same,Potency,[6],inactive
Nc1nc(N)c(N=O)c(OCC2CCCCC2)n1,activation,[1],-20.9%
same,Potency,[2],inactive
same,Potency,[3],inactive
same,Potency,[4],inactive
same,Potency,[14],5.25 µM (active)
same,Potency,[15],3.32 µM (active)
Cn1ccc2cc3c(cc21)CCN3C(=O)Nc1cccnc1,activation,[1],20.1% and 12% and -55.1%
same,Potency,[2],inactive
same,Potency,[3],inactive
same,viability,[12],105%
same,Potency,[14],inactive
same,Potency,[15],inactive
same,Potency,[16],inactive
same,Potency,[6],inactive
O=C1Nc2ccc(I)cc2/C1=C/c1cc(Br)c(O)c(Br)c1,activation,[1],-56.5%
same,Potency,[2],19 µM (active)
same,Potency,[3],inactive
same,viability,[12],96.6%
same,Potency,[13],inactive
same,Potency,[15],inactive
same,Potency,[16],18.6 µM (active)
same,Potency,[6],inactive
O=C1NC(c2cccc([N+](=O)[O-])c2)=CCN1c1ccccc1O,activation,[1],5.67% and -12.4%
same,Potency,[2],inactive
same,Potency,[3],inactive
same,Potency,[11],inactive
Cc1ccc(S(=O)(=O)N[C@@H](Cc2ccccc2)C(=O)CCl)cc1,Potency,[1],24.3 µM (active)
same,Potency,[2],26.9 µM (active)
same,Potency,[3],inactive
same,Potency,[11],0.565 µM (active)
same,Potency,[12],18.6 µM (active)
same,Potency,[13],16.6 µM (active)
same,Potency,[14],13.2 µM (active)
same,Potency,[16],20.9 µM (active)
same,Potency,[6],23.5 µM (active)
Cn1ncc(S(=O)(=O)Cc2ccccc2)c(Br)c1=O,activation,[1],-32.8%
same,Potency,[2],inactive
same,Potency,[8],inactive
COc1ccccc1N1CCN(CC(O)COc2cccc3ccccc23)CC1 (configuration not stated),activation,[1],17.1% and 24.3% and -36.9%
same,Potency,[2],inactive
same,Potency,[3],inactive
same,Potency,[12],13.2 µM (active)
same,Potency,[5],14.8 µM (active)
same,Potency,[15],5.25 µM (active)
same,Potency,[16],9.34 µM (active)
same,Potency,[6],inactive
Oc1ccc(C2CNCCc3c2cc(O)c(O)c3Cl)cc1 (configuration not stated),activation,[1],-18.2% and -20.9% and -11.7%
same,Potency,[2],inactive
same,Potency,[3],inactive
same,viability,[12],108%
same,Potency,[13],inactive
same,Potency,[5],inactive
same,Potency,[14],inactive
same,Potency,[15],inactive
same,Potency,[6],inactive
C[C@H]1O[C@@H](n2cc(F)c(=O)[nH]c2=O)[C@H](O)[C@@H]1O,activation,[1],2.35%
same,Potency,[2],inactive
same,Potency,[3],inactive
same,Potency,[4],inactive
same,Potency,[5],13.2 µM (active)
Clc1ccc2nsnc2c1NC1=NCCN1,activation,[1],17.5% and 19.5%
same,Potency,[2],inactive
same,Potency,[3],inactive
same,viability,[12],111%
same,Potency,[13],inactive
same,Potency,[14],inactive
same,Potency,[15],inactive
same,Potency,[16],inactive
same,Potency,[6],inactive
COc1ccccc1OCC(O)CN1CCN(CC(=O)Nc2c(C)cccc2C)CC1 (configuration not stated),activation,[1],-19.2% and 6.83% and -14.1%
same,Potency,[2],inactive
same,Potency,[3],inactive
same,viability,[12],110%
same,Potency,[5],inactive
same,Potency,[14],inactive
same,Potency,[16],inactive
same,Potency,[6],inactive
